PubChem BioAssay AID504715 (Sanford-Burnham Center for Chemical Genomics, 2011)
The list shows a part of the results. Active and inactive are the calls of the source.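 How the source made its calls: active means compounds giving 40% or more inhibition at 20 µM in any one of the three replicates; inactive means the rest.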

Target: Uracil-DNA glycosylase (Escherichia coli (strain K12)) (UniProt P12295)
Experiment: uracil-DNA glycosylase inhibition, oligo cleavage readout – biochemical, single concentration, fluorescence, FAM/TAMRA oligo, counter-screen for APOBEC3G inhibitor project, confirmation (AID 504715);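 further: plate controls were DMSO wells with UDG and oligo for no effect and DMSO wells lacking both for full effect; inhibitors lower the FAM signal released by uracil excision and alkaline cleavage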
Conditions: UDG counterscreen, at 20 µM, active compounds read high

Uracil-DNA glycosylase (Escherichia coli (strain K12)), sequence (P12295 whole entry, looked up): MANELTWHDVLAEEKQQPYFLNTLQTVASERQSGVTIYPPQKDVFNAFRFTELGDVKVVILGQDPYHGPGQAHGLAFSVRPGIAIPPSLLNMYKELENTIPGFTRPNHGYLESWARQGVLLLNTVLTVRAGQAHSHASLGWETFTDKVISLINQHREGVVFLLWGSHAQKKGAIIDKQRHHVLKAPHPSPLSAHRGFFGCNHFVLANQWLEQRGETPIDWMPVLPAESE

Row | SMILES | inhibition
1 | CC(C)(C)c1nnc(NC(=O)C2c3ccccc3Oc3ccccc32)s1 | -3.35% (inactive)
2 | S=c1[nH]nc(-c2ccc(Cl)cc2)n1CC1CCCO1 (stereo unspecified) | 2.84% (inactive)
3 | Cc1ccnc(-n2sc3ccccc3c2=O)n1 | -5.94% (inactive)
4 | Fc1ccc(Nc2nnns2)cc1 | 3.44% (inactive)
5 | COCc1c(N)c(C)nc(Cl)c1C#N | -3.83% (inactive)
6 | COc1ccc(OCc2nnc3n2N=C(c2ccccc2)C(CC(=O)O)S3)cc1 (stereo unspecified) | -3.19% (inactive)
7 | Cc1ccc(C(=O)c2c(NC(=O)c3ccccc3)sc(C)c2C)cc1 | 2.57% (inactive)
8 | CCOc1ccc(NC(=O)c2ccc(NC(=O)COC(=O)c3ccc(NC(=O)CC#N)cc3)cc2)cc1 | 2.3% (inactive)
9 | COc1ccc(N2C(=O)CC(Sc3n[nH]c(-c4ccc(C)cc4)n3)C2=O)cc1 (stereo unspecified) | -1.53% (inactive)
10 | S=c1[nH]nc(-c2cc(-c3ccccc3)n[nH]2)n1/N=C/c1c2ccccc2cc2ccccc12 | 7.23% (inactive)
11 | Cc1ccc(NC(=O)c2sc3nc(N)c(C#N)cc3c2N)cc1 | -3.69% (inactive)
12 | S=c1[nH]nc(-c2ccncc2)n1/N=C/c1ccccc1Cl | -3.82% (inactive)
13 | Cc1cc(-c2n[nH]c(=S)n2-c2ccc(C)c(C)c2)no1 | -3.59% (inactive)
14 | Cc1noc(C)c1CSc1nc2cc(S(=O)(=O)N3CCOCC3)ccc2o1 | 1.21% (inactive)
15 | CCOC(=O)c1sc(=S)n2c1[nH]c(=O)c1ccc(C(=O)OC)cc12 | 1.35% (inactive)
16 | Nc1ccccc1SC(C[N+](=O)[O-])c1ccccc1 (stereo unspecified) | -4.66% (inactive)
